Measurements from PubChem BioAssay AID1159580 (chemical genetic matrix, 2015).
“And” between values parts separate entries of the source, which are not always exact repeats. Identical values can stand only once. The whole screen tested about 5,500 compounds, of which about 2,000 (36%) were called active. Not shown: some 18% with an inconclusive outcome. No stated cut-off is given here; in the data, active means normalized growth mostly below about 0.91 (no sharp cut-off); inconclusive means no clear call, values can overlap the other calls; inactive means mostly above about 0.92. Some of the results follow.

Assay: chemical genetic growth profiling, strain panel (AID 1159580);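 further: tested at 20 µM; growth read once vehicle control cultures reached saturation at 30 °C; 1 = growth at the plate median or of vehicle wells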
Conditions: S. cerevisiae deletion strains, growth OD

Measured: normalized growth

C=CCc1cc(OC)c2c(c1OC)OCO2
active: locus YBR023C, strain chs3, stronger effect = lower value 0.902 | locus YBR171W, strain sec66, stronger effect = lower value 0.874 | locus YDL040C, strain nat1, stronger effect = lower value 0.924 | locus YDR101C, strain arx1, stronger effect = lower value 0.908 | locus YDR159W, strain sac3, stronger effect = lower value 0.797 | locus YDR195W, strain ref2 1.22 [resistant] | locus YDR392W, strain spt3, stronger effect = lower value 0.378 | locus YER111C, strain swi4, stronger effect = lower value 0.898 | locus YER155C, strain BEM2 (second series), stronger effect = lower value 0.462 | locus YGL167C, strain pmr1, stronger effect = lower value 0.908 | locus YGL227W, strain vid30, stronger effect = lower value 0.882 | locus YGL240W, strain doc1, stronger effect = lower value 0.839 | locus YHR013C, strain ard1, stronger effect = lower value 1.32 [resistant] | locus YHR142W, strain chs7, stronger effect = lower value 0.723 | locus YJL095W, strain BCK1 (second series), stronger effect = lower value 0.879
inactive: locus YAL013W, strain DEP1, stronger effect = lower value 0.971 | locus YAL021C, strain ccr4, stronger effect = lower value 1 | locus YAL026C, strain drs2, stronger effect = lower value 0.955 | locus YAL030W, strain snc1, stronger effect = lower value 0.95 | locus YBL061C, strain skt5, stronger effect = lower value 0.926 | locus YBR009C, strain hhf1, stronger effect = lower value 0.938 | locus YBR021W, strain FUR4, stronger effect = lower value 0.934 | locus YBR229C, strain ROT2, stronger effect = lower value 0.996 | locus YBR231C, strain swc5, stronger effect = lower value 0.982 | locus YBR279W, strain paf1, stronger effect = lower value 0.966 | locus YCL011C, strain gbp2, stronger effect = lower value 0.937 | locus YCL016C, strain dcc1, stronger effect = lower value 0.937 | locus YCL029C, strain bik1, stronger effect = lower value 0.945 | locus YCL061C, strain MRC1, stronger effect = lower value 0.944 | locus YCL069W, strain vba3, stronger effect = lower value 0.969 | locus YCR088W, strain abp1, stronger effect = lower value 0.954 | locus YDL005C, strain med2, stronger effect = lower value 0.992 | locus YDL035C, strain GPR1, stronger effect = lower value 0.968 | locus YDL074C, strain BRE1, stronger effect = lower value 0.91 | locus YDL101C, strain DUN1, stronger effect = lower value 0.995 | locus YDL134C, strain PPH21, stronger effect = lower value 0.982 | locus YDL185W, strain tfp1, stronger effect = lower value 0.968 | locus YDL192W, strain arf1, stronger effect = lower value 0.956 | locus YDR001C, strain nth1, stronger effect = lower value 0.93 | locus YDR069C, strain doa4, stronger effect = lower value 1.06 | locus YDR137W, strain rgp1, stronger effect = lower value 0.955 | locus YDR150W, strain NUM1, stronger effect = lower value 0.979 | locus YDR162C, strain NBP2, stronger effect = lower value 0.951 | locus YDR297W, strain sur2, stronger effect = lower value 0.94 | locus YDR318W, strain mcm21, stronger effect = lower value 0.947 | locus YDR334W, strain swr1, stronger effect = lower value 1.02 | locus YDR335W, strain msn5, stronger effect = lower value 0.982 | locus YDR388W, stronger effect = lower value 0.947 | locus YDR502C, strain sam2, stronger effect = lower value 0.929 | locus YEL003W, strain gim4, stronger effect = lower value 0.955 | locus YEL037C, strain rad23, stronger effect = lower value 0.987 | locus YEL061C, strain CIN8 (second series), stronger effect = lower value 0.946 | locus YEL061C, strain CIN8, stronger effect = lower value 0.966 | locus YER015W, strain faa2, stronger effect = lower value 0.955 | locus YER016W, strain bim1, stronger effect = lower value 0.938 | locus YER110C, stronger effect = lower value 0.929 | locus YER155C, strain BEM2, stronger effect = lower value 0.96 | locus YER167W, strain BCK2, stronger effect = lower value 0.938 | locus YFR010W, strain ubp6, stronger effect = lower value 1.06 | locus YGL078C, strain dbp3, stronger effect = lower value 0.959 | locus YGL086W, strain mad1, stronger effect = lower value 0.962 | locus YGL173C, strain kem1, stronger effect = lower value 0.909 | locus YGL248W, strain PDE1, stronger effect = lower value 0.983 | locus YGL253W, strain hxk2, stronger effect = lower value 0.945 | locus YGR078C, strain PAC10, stronger effect = lower value 0.903 | locus YGR135W, strain pre9, stronger effect = lower value 0.948 | locus YGR229C, strain SMI1, stronger effect = lower value 0.932 | locus YGR252W, strain gcn5, stronger effect = lower value 0.969 | locus YHR027C, strain rpn1, stronger effect = lower value 0.947 | locus YHR030C, strain SLT2, stronger effect = lower value 0.963 and 0.999 | locus YHR079C, strain IRE1 (second series), stronger effect = lower value 0.932 | locus YHR079C, strain IRE1, stronger effect = lower value 0.995 | locus YHR094C, strain hxt1, stronger effect = lower value 0.935 | locus YHR129C, strain ARP1, stronger effect = lower value 0.955 | locus YHR200W, strain rpn10, stronger effect = lower value 0.969 | locus YIL066C, strain RNR3, stronger effect = lower value 0.979 | locus YIL073C, strain SPO22, stronger effect = lower value 1.07 | locus YIL125W, strain kgd1, stronger effect = lower value 0.934 | locus YIR030C, strain dcg1, stronger effect = lower value 0.933 | locus YJL092W, strain hpr5, stronger effect = lower value 0.922 | locus YJL095W, strain BCK1, stronger effect = lower value 0.868 and 0.994 | locus YJL115W, strain asf1, stronger effect = lower value 0.978 | locus YJL129C, strain trk1, stronger effect = lower value 0.942 | locus YJL134W, strain LCB3, stronger effect = lower value 0.973 | locus YJL154C, strain vps35, stronger effect = lower value 0.989 | locus YJL164C, strain tpk1, stronger effect = lower value 0.939 | locus YJL166W, strain qcr8, stronger effect = lower value 0.934 | locus YJL168C, strain set2, stronger effect = lower value 0.94 | locus YJL187C, strain SWE1 (second series), stronger effect = lower value 0.985 | locus YJL187C, strain SWE1, stronger effect = lower value 0.945 | locus YJR043C, strain POL32, stronger effect = lower value 1.05 | locus YJR066W, strain TOR1, stronger effect = lower value 0.95
